The whole screen tested about 4,100 compounds, of which about 1,600 (39%) were called active. Inconclusive results (about 25%) are left out. The call rests on the fitted dose curve; in most records, active means well fitted inhibition curve with a large enough effect; inconclusive means small, poorly fitted or top-dose-only effect; inactive means no such curve, though single readings can be large or run the other way. The list shows a part of the results. Entries that show only a call come without a potency.
Test: qHTS Validation assay for Inhibitors of Plasmodium falciparum Dd2 growth in vitro; further: nearly all actives have a fitted effect of over 70% in size
Conditions: P. falciparum Dd2 in RBCs, SYBR Green growth, 72 h; series mostly up to 28.7 µM
Procedure, shortened: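 P. falciparum Dd2-infected red blood cells (2.5% hematocrit, 0.3% parasitemia) grown 72 h at 37 °C under 5% O2 with compounds in a titration, 29 uM to 0.5 nM final. Growth read as SYBR Green-1 fluorescence after ~16 h lysis; artesunate 300 nM as positive control.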
In the case of `O=C1c2c(nc(CNCc3cccc(F)c3)n2Cc2ccccc2)NCCN1Cc1cccc(Cl)c1`, the Potency is reported as “inactive”. In the case of `CC1(COc2cccnc2)COc2ccc(C(=O)NCc3ccc(F)cc3)cc2N1` (stereo not given), the Potency is reported as “inactive”. With `O=C(N/N=C(\CC(=O)c1cccs1)C(F)(F)F)c1ccncc1` the Potency was “inactive”. In the case of `CN(Cc1cccn1C)C(=O)C1CC1`, the Potency is reported as “inactive”. For `CCCc1noc(-c2ccn3c(CNC(=O)c4cccc(N(C)C)c4)nnc3c2)n1`, the Potency was “inactive”. With `CCc1cc(=O)oc2cc(C)cc(OCC(=O)C(C)(C)C)c12` the Potency was 11.9 µM (active). In the case of `CCN1CCN(c2cc(C)c3cc(NC(=O)/C=C/c4ccc(C)cc4)ccc3n2)CC1`, the Potency is reported as 4.22 µM (active). In the case of `NC(=O)c1ccccc1OCC(=O)N1CC(CNC(=O)Nc2ccccc2)C2(C1)CN(c1ccccc1)C2` (stereo not given), the Potency is reported as “inactive”. In the case of `COc1cc(SC)ccc1C(=O)Nc1nc2ccccc2[nH]1`, the Potency is reported as “inactive”. With `Cc1nn2c3c(cnc2c1-c1ccccc1)C(=O)CC(c1ccco1)C3` (stereo not given) the Potency was 9.44 µM (active). In the case of `Cc1ccc(-n2cc(CNCCc3ncc(C)[nH]3)c(-c3ccc(F)cc3)n2)cc1`, the Potency is reported as 15 µM (active). For `CCOC(=O)c1ccc(Nc2nc(N)c3cc(OC)c(OC)cc3n2)cc1`, the Potency was 1.88 µM (active). With `COc1ccc([C@@H]2CN(C(=O)CCc3c(C)noc3C)C[C@H]2N(C)C)cc1` the Potency was “inactive”. With `Clc1ccc(NNc2ccnc3cc(Cl)ccc23)cc1` the Potency was 1.5 µM (active). For `Cc1ccncc1C(=O)N1CCCC(c2nnnn2C)C1` (stereo not given), the Potency was “inactive”. With `CC1CCCCN1S(=O)(=O)c1ccc(C(=O)Nc2ccccc2-c2nc3ccccc3[nH]2)cc1` (stereo not given) the Potency was 7.5 µM (active). With `CCn1cc(CN2CCCC(COc3ccccc3C(=O)N3CCCC3)C2)c2ccccc21` (stereo not given) the Potency was 8.41 µM (active). For `Cc1cccc(NC(=O)CN(c2ccc(F)cc2)S(C)(=O)=O)c1`, the Potency was “inactive”. For `O=C(c1cc(-c2ccccc2)n[nH]1)N1CCCC(Cc2noc(-c3cnccn3)n2)C1` (stereo not given), the Potency was “inactive”. In the case of `COc1ccc(C(=O)N2CCC3(CC2)CC(C(C)C)=NO3)cc1`, the Potency is reported as “inactive”. With `CC(=O)Nc1ccc2nnc(-c3ccc(C(=O)N4CCCCCC4)cc3)n2c1` the Potency was 8.41 µM (active). In the case of `CCOCCCNc1nc2cc(OC)c(OC)cc2c2nc(-c3ccccc3)nn12`, the Potency is reported as 0.211 µM (active). For `Cc1cccc(C(=O)NCc2nnc3c(-c4nc(C(C)C)no4)cccn23)c1`, the Potency was “inactive”. For `Fc1ccc(-c2csc3ncnc(Cl)c23)cc1`, the Potency was 3.35 µM (active). In the case of `Cc1[nH]n(-c2ccccc2)c(=O)c1/C=N/Nc1nncc(-c2ccccc2)n1`, the Potency is reported as 4.22 µM (active). For `COc1cc(Cn2nnc3ccccc32)cc(Br)c1O`, the Potency was “inactive”. With `CC(=O)Nc1cccc(OCc2nnc(C(=O)N3CCC[C@@H]3C(c3ccccc3)c3ccccc3)n2-c2ccccc2)c1` the Potency was 10.6 µM (active). In the case of `CCOC(=O)c1nc2cc3n(c(CC(C)C)c-2c1C)CC(C)=C3C`, the Potency is reported as 7.5 µM (active). In the case of `CCC(C)NC(=O)N1CC(c2nc(CCOCC3CCOCC3)no2)C1` (stereo not given), the Potency is reported as “inactive”. For `CCc1ccc(N=C2NC(=O)CC(C(=O)Nc3ccc(OC)cc3)S2)cc1` (stereo not given), the Potency was “inactive”. For `COc1ccc(C(=O)N[C@@H]2CCC[C@@H]2C(=O)NCc2ccc(C)o2)cn1`, the Potency was “inactive”. For `COc1ccc(C2Cn3cnc(C(=O)N4CCC(C(=O)Nc5ccc(F)c(C)c5)CC4)c3CO2)cc1` (stereo not given), the Potency was “inactive”. For `Cc1[nH]cnc1CSCCn1ccnc1-c1nccn1C`, the Potency was “inactive”. In the case of `CCNC(=O)NC(=O)C(C)Sc1nc2ccccc2c(=O)n1-c1cccnc1` (stereo not given), the Potency is reported as “inactive”. For `CCCCCCCc1c(C)nc(N2CCOCC2)[nH]c1=O`, the Potency was 5.31 µM (active). For `Cc1nn(-c2ccccc2)nc1-c1nnc(-c2ccc(C(F)(F)F)cc2)o1`, the Potency was “inactive”. For `C=C(C)CSc1nc2sc3c(c2c(=O)n1C1CCCCC1)CCN(C)C3`, the Potency was 2.37 µM (active). With `CCOc1ccccc1C1c2[nH]c3ccccc3c2C[C@H]2C(=O)N(C3CCN(Cc4ccccc4)CC3)CC(=O)N12` (stereo not given in full) the Potency was 2.37 µM (active). For `COCCN(CC1CCCO1)c1nc(CCN)nc2ccccc12` (stereo not given), the Potency was “inactive”. For `CCOc1ccccc1NC(=O)C1CCN(S(=O)(=O)c2c(C)noc2/C=C/c2ccco2)CC1`, the Potency was 15 µM (active). With `O=C(Nc1ccncc1)c1ccc(Cl)c(Cl)c1` the Potency was “inactive”. With `CCCOC(=O)c1ccc(-c2c(C)noc2-c2ccc(OC)cc2O)o1` the Potency was 1.88 µM (active). With `COc1cc(C(=O)Nc2ccccc2OCc2cc(=O)n3cc(C)sc3n2)cc(OC)c1OC` the Potency was “inactive”. With `CC1CCN(c2nc3ccc(C(=O)O)cc3s2)CC1` the Potency was “inactive”. In the case of `CCOC(=O)c1c(C)c(-c2ccccc2)n(CC(=O)NC2CCCCCC2)c1C`, the Potency is reported as “inactive”. In the case of `COc1ccc(-c2cnc3[nH]cc(CC(=O)NCc4cccnc4)c3c2)cc1OC`, the Potency is reported as 1.53 µM (active). For `CN1CCN(c2nc(Nc3ccc(O)cc3)nc3ccccc23)CC1`, the Potency was 4.22 µM (active). In the case of `CCCCC(=O)NC(c1cccc([N+](=O)[O-])c1)c1c(OC(C)=O)ccc2ccccc12` (stereo not given), the Potency is reported as 3.76 µM (active). With `COc1cc(O)c(C(CCN2CCN(c3ccccc3)CC2)c2ccc3c(c2)OCO3)c(OC)c1` (stereo not given) the Potency was 0.842 µM (active). For `Cc1ccccc1N(C(=O)c1snc(C(N)=O)c1N)C(C(=O)NCC1CCCO1)c1ccc(N(C)C)cc1` (stereo not given), the Potency was 7.5 µM (active). For `O=c1n(-c2ccc(Cl)cc2)nc2n1CCN(Cc1cccc3ccccc13)C2`, the Potency was “inactive”. For `O=C(Cn1ccc2cc(S(=O)(=O)N3CCCCCC3)ccc21)NCCc1ccc(Cl)cc1`, the Potency was “inactive”. In the case of `Brc1ccc(-c2ccnc3nc(-c4cccs4)nn23)s1`, the Potency is reported as “inactive”. With `COc1ccc(-c2ccccc2NC(=O)C2CCCN(Cc3c(O)cccc3OC)C2)cc1` (stereo not given) the Potency was 2.11 µM (active). With `CCCS(=O)(=O)c1nc(S(=O)(=O)c2ccc(C)cc2)c(NCCCOC(C)C)s1` the Potency was 2.11 µM (active). In the case of `NNC(=O)CN1C(c2cccc(Cl)c2)=Nc2ccc(Br)cc2C1c1ccccc1` (stereo not given), the Potency is reported as 2.66 µM (active). For `O=C(CCS(=O)(=O)c1cc(Br)cc2c1N(C(=O)C1CC1)CC2)Nc1ccc(C(F)(F)F)cc1`, the Potency was 1.33 µM (active). With `CCOC(=O)c1c(S(=O)(=O)N2CCC(C(=O)Nc3ccc(OCC)cc3)CC2)c(C)n(C)c1C` the Potency was “inactive”. For `CC(=O)Nc1cccc(-c2ncc3c(n2)OCCN(Cc2ccccc2)C3=O)c1`, the Potency was “inactive”. In the case of `CCOc1cc(C2NC(=O)c3c(sc4c3CCN(C)C4)N2)ccc1OC(=O)c1ccccc1Cl` (stereo not given), the Potency is reported as “inactive”. With `O=C(Nc1ccc(Cl)cc1)Nc1ccc2c(c1)N1CCN=C1S2` the Potency was 5.31 µM (active). With `COc1cc(NC(=O)c2cc3c(Cl)nc4ccccc4c3s2)cc(OC)c1OC` the Potency was 4.73 µM (active). With `COC[C@@H]1CN(Cc2cc(OC)cc(OC)c2)C[C@H]1C(=O)N(C)C` the Potency was “inactive”. For `CC(C)c1noc(-c2cn(C3CCN(C(=O)COc4ccccc4)CC3)nn2)n1`, the Potency was “inactive”. In the case of `CC1=C[C@@H](CNS(C)(=O)=O)[C@H](C(C)C)C[C@H]1Cc1nnc(-c2ccccc2F)o1`, the Potency is reported as “inactive”. For `Cc1cccc(OCCc2noc(C3CCN(C(=O)c4n[nH]c(=O)c5ccccc45)C3)n2)c1` (stereo not given), the Potency was “inactive”. For `O=S(=O)(c1ccccc1)N1CCCC(Cc2noc(-c3ccncc3)n2)C1` (stereo not given), the Potency was “inactive”. For `CCCC(=O)NC(c1ccccc1)c1ccc2cccnc2c1O` (stereo not given), the Potency was 6.68 µM (active). In the case of `COc1ccccc1NC(=O)C1=C(C)Nc2ncnn2C1c1ccccc1C(=O)O` (stereo not given), the Potency is reported as “inactive”. In the case of `Cn1cccc1CN1C[C@@H](COc2ccncc2)[C@H](c2ccccn2)C1`, the Potency is reported as 13.3 µM (active). For `O=C(CC1CCCN(c2cnn(CC3CC3)c(=O)c2)C1)NCc1ccccc1` (stereo not given), the Potency was “inactive”. In the case of `Cc1cc(C(=O)Nc2cnn(Cc3ccc(Cl)cc3Cl)c2)no1`, the Potency is reported as 9.44 µM (active). In the case of `COc1ccc2c(c1)c(CN1CCCCCCN(C)C(=O)[C@@H]3CCC[C@@H]31)cn2C`, the Potency is reported as 15 µM (active). In the case of `O=C(NC[C@H]1O[C@H](Cc2cc(CN3CCNCC3)on2)CC[C@@H]1O)c1ccccc1F`, the Potency is reported as “inactive”. For `CC(=O)Oc1ccc2ccccc2c1C(NC(=O)C(C)C)c1cccc([N+](=O)[O-])c1` (stereo not given), the Potency was 16.8 µM (active). With `CCC(Oc1ccccc1)C(=O)Nc1cc(C(F)(F)F)ccc1N1CCOCC1` (stereo not given) the Potency was 7.5 µM (active). In the case of `Cc1nc(N2CCCC3(CN(C)C(=O)O3)C2)cc(-n2cccn2)n1` (stereo not given), the Potency is reported as “inactive”. In the case of `S=c1[nH]cc(-c2ccc(Cl)cc2)n1-c1ccccc1`, the Potency is reported as “inactive”. In the case of `CCCC(=O)N=C1SC2CS(=O)(=O)CC2N1c1ccc(CC)cc1` (stereo not given), the Potency is reported as “inactive”. For `COc1cccc(NC(=O)Nc2cccc(C(=O)O)c2)c1`, the Potency was “inactive”. With `CCCCCCCn1c(NC(=O)CC)nc2ccccc21` the Potency was 16.8 µM (active). In the case of `CC(C)c1ccc(CN2CC(CNc3cccnc3)C3(C2)CN(c2ccccc2)C3)cc1` (stereo not given), the Potency is reported as 4.85 µM (active). For `C=CCOC(=O)Nc1nc2c(s1)C[C@@H]1[C@](C)(CO)[C@H](O)CC[C@@]1(C)[C@@H]2CC(=O)NC1CCCCC1`, the Potency was 3.76 µM (active). In the case of `CCOC(=O)c1c(C)oc2nc(C)nc(Nc3ccc(C)c(Cl)c3)c12`, the Potency is reported as “inactive”. In the case of `N#CC1CCN(C(=O)c2nc(-c3cccc(C(F)(F)F)c3)c3cnccn23)CC1`, the Potency is reported as 16.8 µM (active). For `CNC(=O)[C@H]1C[C@H](Oc2cccnc2)CN1S(=O)(=O)Cc1ccccc1F`, the Potency was “inactive”. In the case of `Cc1cccc(C(=O)NCCc2ncc(C)n2C2CC2)c1`, the Potency is reported as “inactive”. For `CN1CCCN(C(=O)C2CCCO2)c2ccccc21` (stereo not given), the Potency was “inactive”. With `CCOc1ccc(Nc2nc(NCC3CCCO3)c3ccccc3n2)cc1` (stereo not given) the Potency was 1.88 µM (active). With `COc1ccc(CNC(=O)CCc2c(C)nn(-c3ccc(N4CCOCC4)nn3)c2C)cc1` the Potency was “inactive”. In the case of `O=C(c1ccccc1F)N1CCCC2(C1)NC(=O)N(Cc1cccc(Cl)c1)C2=O` (stereo not given), the Potency is reported as “inactive”. With `COc1ccc(-c2oc3ccccc3c2C#Cc2cncn2C)cc1` the Potency was 1.06 µM (active). For `CCSc1nc2sc3c(c2c(=O)n1-c1ccccc1)CCN(C)C3`, the Potency was 6.68 µM (active). For `Cc1ccc(C(=O)N2CCc3nc4cc(-c5ccccc5)[nH]n4c(=O)c3C2)cn1`, the Potency was “inactive”. With `c1ccc2c(c1)CNC1(CCN(Cc3cccc4ccccc34)CC1)CO2` the Potency was 7.5 µM (active).

Reference: PubChem BioAssay AID1347416 (National Center for Advancing Translational Sciences (NCATS), 2020)
Potency means the concentration at half of the fitted maximal effect.
